{"source": "PubChem BioAssay (NCATS)", "note": "Where “and” joins values, the source holds several entries; their conditions need not be identical. Equal entries are not always repeated. Results filed as inconclusive are left out. Calls of active or inactive are those of the source. The call rests on the fitted dose curve."}
{"test": "qHTS Assay for Lipid Storage Modulators (AID 1519); on activity change, negative = inhibition: on the % scale 0 is the no-effect control and ±100 the full control effect", "settings": "Drosophila S3 cells, BODIPY lipid droplet/cell ratio, laser cytometry; at 57.5 µM (top of the series); cells loaded with oleic acid", "procedure,_shortened": "(§1)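 Cells seeded at 5,000 per well were treated with compounds over a concentration series and loaded with oleic acid (400 uM, as added). Lipid droplet fluorescence (488 nm excitation, 500-530 nm channel) was read by laser-scanning cytometry and normalized to 20 uM Triacsin C.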"}
{"molecule": "C#C[C@]1(O)CCC2C3CCC4=C(CCC(=O)C4)C3CC[C@@]21C", "note": "(stereo partly drawn)", "activity change, negative = inhibition": "7.93% (inactive)"}
{"molecule": "FC(F)(F)c1ccccc1-c1ccc2ncnc(NCc3cccs3)c2c1", "activity change, negative = inhibition": "-3.1% (inactive)"}
{"molecule": "COc1ccccc1CNc1cc(-c2cccc(C#N)c2)ncn1", "activity change, negative = inhibition": "3.16% (inactive)"}
{"molecule": "C=CC(C)(O)CCC=C(C)C", "note": "(stereo not drawn)", "activity change, negative = inhibition": "-9.56% (inactive)"}
{"molecule": "O=c1cc(-c2ccc(O)cc2)oc2cc(O[C@H]3OC(CO)C(O)C(O)C3O)cc(O)c12", "note": "(stereo partly drawn)", "activity change, negative = inhibition": "6.29% (inactive)"}
{"test": "qHTS Assay for Lipid Storage Modulators (AID 1519); on activity change, negative = inhibition: on the % scale 0 is the no-effect control and ±100 the full control effect", "settings": "Drosophila S3 cells, BODIPY lipid droplet/cell ratio, laser cytometry; measured here: cell count channel max response; cells loaded with oleic acid", "procedure,_shortened": "as §1"}
{"molecule": "FC(F)(F)c1ccccc1-c1ccc2ncnc(N3CCOCC3)c2c1", "max response": "20.5%"}
{"molecule": "COCCn1c(=O)c(C)nc2cnc(Nc3ccccc3)nc21", "max response": "-5.32%"}
{"molecule": "COc1cccc(Cn2c(=O)cnc3cnc(N4CCN(C)CC4)nc32)c1", "max response": "20.4%"}
{"molecule": "C[N+](C)(C)CC(O)CC(=O)O", "note": "(stereo not drawn)", "max response": "12.3%"}
{"molecule": "COc1ccc2ccc(=O)oc2c1", "max response": "-2.86%"}
{"molecule": "NC(Cc1c[nH]c2ccccc12)C(=O)O", "note": "(stereo not drawn)", "max response": "25.9%"}
{"molecule": "COc1cc2c(cc1OC)C1Cc3ccc(OC)c(OC)c3CN1CC2", "note": "(stereo not drawn)", "max response": "12.8%"}
{"molecule": "CN1CCN(c2ccnc(-c3ccc(N(C)C)cc3)n2)CC1", "max response": "22.6%"}
{"molecule": "Cc1occc(=O)c1O", "max response": "0.823%"}
{"molecule": "O=C(/C=C/c1ccc(O)c(O)c1)OC(Cc1ccc(O)c(O)c1)C(=O)O", "note": "(stereo not drawn)", "max response": "10.1% and -5.16%"}
{"molecule": "O=c1ccc2ccc(O)cc2o1", "max response": "11.1%"}
{"molecule": "COc1ncc2nc(-c3cccs3)c(=O)n(C)c2n1", "max response": "19.4%"}
{"molecule": "CN1CCCC[C@@H]1CCN1c2ccccc2Sc2ccc(S(C)=O)cc21", "note": "(stereo partly drawn)", "max response": "-6.84%"}
{"molecule": "N#Cc1cccc(-c2ccc3ncnc(NCc4ccccc4)c3c2)c1", "max response": "4.36%"}
{"molecule": "COC(=O)C1=CO[C@@H](C)[C@H]2CN3CCc4c([nH]c5ccccc45)[C@@H]3C[C@H]12", "max response": "3.91% and -17.6%"}
{"molecule": "O=C(Cc1cccs1)NC1C(=O)N2C(C(=O)[O-])=C(C[n+]3ccccc3)CSC12", "note": "(stereo not drawn)", "max response": "18%"}
{"molecule": "Oc1ccc2c(c1)OCC1(O)Cc3cc(O)c(O)cc3C21", "note": "(stereo not drawn)", "max response": "-15.6%"}
{"molecule": "C=C(C)[C@H]1CC=C(C)C(=O)C1", "max response": "-28%"}
{"molecule": "CN1C(CC(=O)c2ccccc2)CCCC1CC(O)c1ccccc1", "note": "(stereo not drawn)", "max response": "13%"}
{"molecule": "CC12CC[C@@H]3c4ccc(OS(=O)(=O)O)cc4CC[C@H]3C1CCC2=O", "note": "(stereo partly drawn)", "max response": "-14.5%"}
{"molecule": "CN(C)C(=O)c1ccc(-c2nc(N(C)C)c3ccccc3n2)cc1", "max response": "8.15%"}
{"molecule": "COc1ccccc1-c1nccc(NCc2ccccc2)n1", "max response": "3.72%"}
{"molecule": "CC(C)(S)[C@H](N)C(=O)O", "max response": "10.4%"}
{"molecule": "C=C[C@](C)(O)CCC=C(C)C", "max response": "15.3%"}
{"molecule": "CN1CCN(c2ncc3ncc(=O)n(-c4ccccc4)c3n2)CC1", "max response": "21.7%"}
{"molecule": "COS(C)(=O)=O", "max response": "-1.86%"}
{"molecule": "CC1=CC(=O)CC(C)(C)C1(O)/C=C/C(C)=C\\C(=O)O", "note": "(stereo not drawn)", "max response": "12.7% and 14.4%"}
{"molecule": "CC1(C)SC2C(NC(=O)Cc3ccccc3)C(=O)N2C1C(=O)O", "note": "(stereo not drawn)", "max response": "11.4%"}
{"molecule": "CN(C)CC/C=C1\\c2ccccc2CSc2ccccc21", "max response": "-12.7%"}
{"molecule": "C=C(NC(=O)C(=C)NC(=O)c1csc(C2=NC3c4csc(n4)C4NC(=O)c5csc(n5)C(C(C)(O)C(C)O)NC(=O)C5CSC(=N5)C(=CC)NC(=O)C(C(C)O)NC(=O)c5csc(n5)C3(CC2)NC(=O)C(C)NC(=O)C(=C)NC(=O)C(C)NC(=O)C(C(C)CC)NC2C=Cc3c(C(C)O)cc(nc3C2O)C(=O)OC4C)n1)C(N)=O", "note": "(stereo not drawn)", "max response": "27.8%"}
{"molecule": "Cc1cnc(CNc2ncnc3ccc(-c4ccccc4C(F)(F)F)cc23)cn1", "max response": "8.56%"}
{"molecule": "COc1ccccc1CNc1ncnc2ccc(-c3cccc(C#N)c3)cc12", "max response": "-3.32%"}
{"molecule": "C#C[C@]1(O)CCC2C3CCC4=C(CCC(=O)C4)C3CC[C@@]21C", "note": "(stereo partly drawn)", "max response": "-6.89%"}
{"molecule": "C[C@@H]1CCC[C@H](C)N1NC(=O)c1ccc(Cl)c(S(N)(=O)=O)c1", "max response": "17.3%"}
{"molecule": "FC(F)(F)c1ccccc1-c1ccc2ncnc(NCc3cccs3)c2c1", "max response": "9.21%"}
{"molecule": "COc1ccccc1CNc1cc(-c2cccc(C#N)c2)ncn1", "max response": "4.01%"}
{"molecule": "CC(C)N1CCN(c2ccc(OC[C@@H]3CO[C@@](Cn4cncn4)(c4ccc(Cl)cc4Cl)O3)cc2)CC1", "max response": "-0.321%"}
{"molecule": "C=CC(C)(O)CCC=C(C)C", "note": "(stereo not drawn)", "max response": "-17.5%"}
{"molecule": "O=c1cc(-c2ccc(O)cc2)oc2cc(O[C@H]3OC(CO)C(O)C(O)C3O)cc(O)c12", "note": "(stereo partly drawn)", "max response": "-4.63%"}
{"test": "qHTS Assay for Lipid Storage Modulators (AID 1519); on activity change, negative = inhibition: on the % scale 0 is the no-effect control and ±100 the full control effect", "settings": "Drosophila S3 cells, BODIPY lipid droplet/cell ratio, laser cytometry; measured here: lipid channel max response; cells loaded with oleic acid", "procedure,_shortened": "as §1"}
{"molecule": "FC(F)(F)c1ccccc1-c1ccc2ncnc(N3CCOCC3)c2c1", "max response": "23.6%"}
{"molecule": "COCCn1c(=O)c(C)nc2cnc(Nc3ccccc3)nc21", "max response": "-10.4%"}
{"molecule": "COc1cccc(Cn2c(=O)cnc3cnc(N4CCN(C)CC4)nc32)c1", "max response": "22.6%"}
{"molecule": "C[N+](C)(C)CC(O)CC(=O)O", "note": "(stereo not drawn)", "max response": "21.4%"}
{"molecule": "COc1ccc2ccc(=O)oc2c1", "max response": "5.5%"}
{"molecule": "NC(Cc1c[nH]c2ccccc12)C(=O)O", "note": "(stereo not drawn)", "max response": "44.9%"}
{"molecule": "COc1cc2c(cc1OC)C1Cc3ccc(OC)c(OC)c3CN1CC2", "note": "(stereo not drawn)", "max response": "22.2%"}
{"molecule": "CN1CCN(c2ccnc(-c3ccc(N(C)C)cc3)n2)CC1", "max response": "29.9%"}
{"molecule": "Cc1occc(=O)c1O", "max response": "13.2%"}
{"molecule": "O=C(/C=C/c1ccc(O)c(O)c1)OC(Cc1ccc(O)c(O)c1)C(=O)O", "note": "(stereo not drawn)", "max response": "18.1% and 1.39%"}
{"molecule": "O=c1ccc2ccc(O)cc2o1", "max response": "19.2%"}
{"molecule": "COc1ncc2nc(-c3cccs3)c(=O)n(C)c2n1", "max response": "24.1%"}
{"molecule": "CN1CCCC[C@@H]1CCN1c2ccccc2Sc2ccc(S(C)=O)cc21", "note": "(stereo partly drawn)", "max response": "-7.46%"}
{"molecule": "N#Cc1cccc(-c2ccc3ncnc(NCc4ccccc4)c3c2)c1", "max response": "2.9%"}
{"molecule": "COC(=O)C1=CO[C@@H](C)[C@H]2CN3CCc4c([nH]c5ccccc45)[C@@H]3C[C@H]12", "max response": "2.39% and -19.1%"}
{"molecule": "O=C(Cc1cccs1)NC1C(=O)N2C(C(=O)[O-])=C(C[n+]3ccccc3)CSC12", "note": "(stereo not drawn)", "max response": "28.7%"}
{"molecule": "Oc1ccc2c(c1)OCC1(O)Cc3cc(O)c(O)cc3C21", "note": "(stereo not drawn)", "max response": "-7.12%"}
{"molecule": "C=C(C)[C@H]1CC=C(C)C(=O)C1", "max response": "-15.9%"}
{"molecule": "CN1C(CC(=O)c2ccccc2)CCCC1CC(O)c1ccccc1", "note": "(stereo not drawn)", "max response": "12.2%"}
{"molecule": "CC12CC[C@@H]3c4ccc(OS(=O)(=O)O)cc4CC[C@H]3C1CCC2=O", "note": "(stereo partly drawn)", "max response": "-17.7%"}
{"molecule": "CN(C)C(=O)c1ccc(-c2nc(N(C)C)c3ccccc3n2)cc1", "max response": "13.9%"}
{"molecule": "COc1ccccc1-c1nccc(NCc2ccccc2)n1", "max response": "0.722%"}
{"molecule": "CC(C)(S)[C@H](N)C(=O)O", "max response": "19.3%"}
{"molecule": "C=C[C@](C)(O)CCC=C(C)C", "max response": "20.7%"}
{"molecule": "CN1CCN(c2ncc3ncc(=O)n(-c4ccccc4)c3n2)CC1", "max response": "23.9%"}
{"molecule": "COS(C)(=O)=O", "max response": "4.2%"}
{"molecule": "CC1=CC(=O)CC(C)(C)C1(O)/C=C/C(C)=C\\C(=O)O", "note": "(stereo not drawn)", "max response": "25.4% and 14.8%"}
{"molecule": "CC1(C)SC2C(NC(=O)Cc3ccccc3)C(=O)N2C1C(=O)O", "note": "(stereo not drawn)", "max response": "23.9%"}
{"molecule": "CN(C)CC/C=C1\\c2ccccc2CSc2ccccc21", "max response": "-19.8%"}
{"molecule": "C=C(NC(=O)C(=C)NC(=O)c1csc(C2=NC3c4csc(n4)C4NC(=O)c5csc(n5)C(C(C)(O)C(C)O)NC(=O)C5CSC(=N5)C(=CC)NC(=O)C(C(C)O)NC(=O)c5csc(n5)C3(CC2)NC(=O)C(C)NC(=O)C(=C)NC(=O)C(C)NC(=O)C(C(C)CC)NC2C=Cc3c(C(C)O)cc(nc3C2O)C(=O)OC4C)n1)C(N)=O", "note": "(stereo not drawn)", "max response": "5.44%"}
{"molecule": "Cc1cnc(CNc2ncnc3ccc(-c4ccccc4C(F)(F)F)cc23)cn1", "max response": "7.96%"}
{"molecule": "COc1ccccc1CNc1ncnc2ccc(-c3cccc(C#N)c3)cc12", "max response": "-14.8%"}
{"molecule": "C#C[C@]1(O)CCC2C3CCC4=C(CCC(=O)C4)C3CC[C@@]21C", "note": "(stereo partly drawn)", "max response": "3.32%"}
{"molecule": "C[C@@H]1CCC[C@H](C)N1NC(=O)c1ccc(Cl)c(S(N)(=O)=O)c1", "max response": "17%"}
{"molecule": "FC(F)(F)c1ccccc1-c1ccc2ncnc(NCc3cccs3)c2c1", "max response": "5.18%"}
{"molecule": "COc1ccccc1CNc1cc(-c2cccc(C#N)c2)ncn1", "max response": "4.55%"}
{"molecule": "CC(C)N1CCN(c2ccc(OC[C@@H]3CO[C@@](Cn4cncn4)(c4ccc(Cl)cc4Cl)O3)cc2)CC1", "max response": "-3.7%"}
{"molecule": "C=CC(C)(O)CCC=C(C)C", "note": "(stereo not drawn)", "max response": "-25.1%"}
{"molecule": "O=c1cc(-c2ccc(O)cc2)oc2cc(O[C@H]3OC(CO)C(O)C(O)C3O)cc(O)c12", "note": "(stereo partly drawn)", "max response": "3.59%"}
